HP1b chromo inh: HTS for Inhibitors of HP1-beta Chromodomain Interactions with Methylated Histone Tails. Chromobox protein homolog 1 (Homo sapiens), P83916. AlphaScreen HP1-beta / biotin-H3K9me3 peptide binding. Potency, µM (titrated, usually from 114 µM), for inactives: at the top dose activity change, negative = inhibition, hits mostly inhibitors. 0.56% of 390,000 active. AID 540317, 2011; further: nearly all actives have a fitted effect of over 70% in size
Target sequence (P83916 whole entry, looked up): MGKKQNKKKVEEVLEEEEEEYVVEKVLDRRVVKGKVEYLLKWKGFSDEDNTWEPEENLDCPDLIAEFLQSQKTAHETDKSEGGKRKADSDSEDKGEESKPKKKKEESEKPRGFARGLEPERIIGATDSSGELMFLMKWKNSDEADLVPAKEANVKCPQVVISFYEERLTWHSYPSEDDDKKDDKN
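Compound inhibition of the preformed complex between 50 nM HP1-beta and 50 nM biotinylated H3K9me3 peptide was read by AlphaScreen. Buffer was PBS pH 7.4 with 0.01% Tween-20. Incubations ran 30 min at room temperature, with 10 ug/mL donor/acceptor beads.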
12-LOX inh: Primary qHTS assay for inhibitors of human arachidonate 12S-lipoxygenase (ALOX12): Round 2; Polyunsaturated fatty acid lipoxygenase ALOX12 (Homo sapiens), P18054; 1.1% of 580,000 active; AID 1671190, 2021; purified 12hLO, xylenol orange hydroperoxide absorbance; Potency, µM (doses to about 108 µM), for inactives: at the highest dose activity change, negative = inhibition, usual class: inhibitors; further: on the % scale 0 is the no-effect control and ±100 the full control effect
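Purified human 12hLO (150 nM final) in 25 mM Hepes, 0.01% Triton X-100, pH 7.0 was preincubated 15 min at room temperature with compound. Then 40 uM arachidonic acid was added, 30 min. Hydroperoxide was read by Fe-XO absorbance ratio 573/405 nm.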
JMJD2A Tudor: qHTS Assay for Inhibitors of JMJD2A-Tudor Domain. Lysine-specific demethylase 4A (Homo sapiens), O75164. AlphaScreen JMJD2A-Tudor / H3K4me3 peptide binding. Potency, µM (series often up to 114 µM), inactives show at the top dose activity change, negative = inhibition, usual class: inhibitors. 4.4% of 390,000 active; further: on the % scale 0 is the no-effect control and ±100 the full control effect; nearly all actives have a fitted effect of over 50% in size
G9a block: qHTS Assay for Inhibitors of Histone Lysine Methyltransferase G9a; Histone-lysine N-methyltransferase EHMT2 (Homo sapiens), Q96KQ7; G9a H3K9 monomethylation, AlphaScreen, 2 h; Potency, µM (top dose mostly 102 µM), without a hit: at the top dose activity, negative = inhibition, usual class: inhibitors; 8.8% of 350,000 active; AID 504332, 2011; further: on the % scale 0 is the no-effect control and ±100 the full control effect; nearly all actives have a fitted effect of over 75% in size
Target sequence (Q96KQ7 913-1193 limits assumed): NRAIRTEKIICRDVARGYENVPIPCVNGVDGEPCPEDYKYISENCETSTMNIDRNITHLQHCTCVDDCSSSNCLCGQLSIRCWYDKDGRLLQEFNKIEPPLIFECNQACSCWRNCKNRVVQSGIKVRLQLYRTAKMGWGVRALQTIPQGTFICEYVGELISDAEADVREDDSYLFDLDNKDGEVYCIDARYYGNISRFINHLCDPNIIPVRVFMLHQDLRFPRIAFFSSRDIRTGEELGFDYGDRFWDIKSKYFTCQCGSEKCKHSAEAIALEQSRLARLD
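Step 1: enzyme (final 20 nM) with compound, 15 min RT. Step 2: substrate peptide 500 nM and SAM 20 uM, 2 h RT. Step 3: anti-H3K9me1 antibody and AlphaScreen beads, 10 min, then plate read.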
PLK1 PBD inh: qHTS for Inhibitors of PLK1-PDB (polo-like kinase 1 - polo-box domain): Primary Screen. Serine/threonine-protein kinase PLK1 (Homo sapiens), P53350. Plk1 PBD binding of FITC phosphopeptide, fluorescence polarization. Potency, µM, for inactives: max response, negative = inhibition, most hits filed as inhibitors. 2.8% of 360,000 active. AID 720504, 2013; further: series mostly up to about 57 µM; on the % scale 0 is the no-effect control and ±100 the full control effect; nearly all actives have a fitted effect of over 65% in size
BAZ2B block: qHTS Assay for Inhibitors of BAZ2B | Bromodomain adjacent to zinc finger domain protein 2B (Homo sapiens), Q9UIF8 | AID 504333, 2011 | Potency, µM (doses to about 114 µM), without a hit: top-dose activity change, negative = inhibition, usual class: inhibitors | AlphaScreen BAZ2B-H3K14Ac peptide displacement | 4.4% of 360,000 active; further: on the % scale 0 is the no-effect control and ±100 the full control effect; nearly all actives have a fitted effect of over 60% in size
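Protein-peptide AlphaScreen: BAZ2B 50 nM, b-H3K14Ac 50 nM, 1x PBS pH 7.4 + 0.01% Tween-20. Preincubation 30 min RT; cpd 30 min RT (top 110 uM); beads 20 min RT, light-protected.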
Starred values were filed as active, the others as inactive; ! = not confirmed by another sample; [ ] = remark or other dose. Sampled rows, rich in hits. Any-hit rate of the full collection: about 9%. The call rests on the fitted dose curve; in most records, active means well fitted curve in the direction sought with a large enough effect; inconclusive means small, poorly fitted or top-dose-only effect, or another doubt; inactive means no such curve, though single readings can be large; an effect the other way counts as inactive or inconclusive. Potency means the concentration at half of the fitted maximal effect.

Results for O=C(NCc1cc(Br)cc(Br)c1OC(=O)c1ccccc1[N+](=O)[O-])c1ccccc1 ?
HP1b chromo inh: -3.2%; 12-LOX inh: -20.3%; JMJD2A Tudor: -31.1%; G9a block: 39.8µM*; PLK1 PBD inh: 5.4%; BAZ2B block: -24.1%

Results for CCN(CC)N=Nc1ccc(S(=O)(=O)N2CCSC2C(=O)O)cc1 (stereo not drawn) ?
HP1b chromo inh: 10.1%; 12-LOX inh: -31.2%; JMJD2A Tudor: -9.6%; G9a block: 9.8%; PLK1 PBD inh: -10.0%; BAZ2B block: -10.0%

Results for CC(=O)OCCCNc1cc(Sc2nc3ccccc3s2)c2nonc2c1[N+](=O)[O-] ?
HP1b chromo inh: 10.9%; JMJD2A Tudor: -26.4%; G9a block: inconclusive; PLK1 PBD inh: 2.12µM*; BAZ2B block: -26.9%

How did NC(=O)C1CC(=O)N(c2ccc(OCc3ccc(Cl)cc3)cc2)C1 (stereo not drawn) do in these assays?
HP1b chromo inh: 12.8%; 12-LOX inh: -1.4%; JMJD2A Tudor: inconclusive; G9a block: 22.5%; PLK1 PBD inh: 5.97µM*; BAZ2B block: 0.8%

Results for O=C(O)CCNc1ccc(NCCC(=O)O)c2c1C(=O)c1ccccc1C2=O ?
HP1b chromo inh: 14.1µM*; 12-LOX inh: 20.0%; JMJD2A Tudor: 22.4µM*; G9a block: 12.6µM*; PLK1 PBD inh: inconclusive; BAZ2B block: 11.2µM*

How did O=S(=O)(NCc1ccc(N2CCOCC2)nc1)c1cc(C(F)(F)F)cc(C(F)(F)F)c1 do in these assays?
12-LOX inh: 7.08µM*

Results for Cc1ccc(-n2c(-c3ccc(Cl)cc3)n[nH]c2=S)c(C)c1 ?
HP1b chromo inh: 17.4%; 12-LOX inh: inconclusive; JMJD2A Tudor: inconclusive; G9a block: 5.62µM*; PLK1 PBD inh: -8.0%; BAZ2B block: 11.1%[0.457 µM]

How did COc1ccccc1OCc1ccc(C(=O)Nc2ccc(C)c(C)c2)o1 do in these assays?
HP1b chromo inh: 64.5%; 12-LOX inh: -18.9%; JMJD2A Tudor: -20.4%; G9a block: -36.1%[59 µM]; BAZ2B block: -15.7%

What do the screens show for `CCN(CC)CCc1c(C)[nH]c(C(=O)OCc2ccccc2)c1C`?
HP1b chromo inh: -12.8%; 12-LOX inh: 15.5%; JMJD2A Tudor: -33.7%; G9a block: 79.4µM*; PLK1 PBD inh: -0.4%; BAZ2B block: inconclusive

How did Cc1cc(N2CCN(C(=O)c3ccco3)CC2)n2nc(-c3cccc(Cl)c3)cc2n1 do in these assays?
HP1b chromo inh: 19.3%; 12-LOX inh: 4.3%; JMJD2A Tudor: -25.0%; G9a block: 13.6%[59 µM]; PLK1 PBD inh: -24.8%

Results for C=C1c2cc(OC)ccc2NC(=O)N1CC ?
HP1b chromo inh: 31.0%; 12-LOX inh: -6.5%; JMJD2A Tudor: -12.6%; G9a block: 31.6µM*; PLK1 PBD inh: -5.6%; BAZ2B block: 3.4%

How did O=[N+]([O-])c1cnn2cc(Br)cnc12 do in these assays?
HP1b chromo inh: 16.7%; 12-LOX inh: -2.5%; JMJD2A Tudor: -13.8%; G9a block: 25.3%; PLK1 PBD inh: -14.7%; BAZ2B block: -11.3%

What do the screens show for `O=C(c1ccccn1)N(Cc1cc2ccccc2[nH]c1=O)C1CCCCC1`?
HP1b chromo inh: 11.3%; 12-LOX inh: inconclusive; JMJD2A Tudor: -4.7%; G9a block: 0.9%; PLK1 PBD inh: 0.0%; BAZ2B block: 10.4%

Results for O=C(NCc1nnc2ccc(-c3ccccc3)nn12)c1ccc(F)cc1Cl ?
12-LOX inh: -7.3%

How did CCOC(=O)c1c(N)sc2c1CCC(CC)C2 (stereo not drawn) do in these assays?
HP1b chromo inh: inconclusive; 12-LOX inh: -5.4%; JMJD2A Tudor: -33.0%; G9a block: 11.2µM*; PLK1 PBD inh: inconclusive; BAZ2B block: -29.0%

Results for COc1ccc(C2Cn3nnc(C(=O)N4CCN(C(=O)Cc5ccccc5Cl)CC4)c3CO2)cc1 (stereo not drawn) ?
12-LOX inh: 7.4%

Results for CCC(Sc1nc(N)c(NC(=O)c2ccco2)c(=O)[nH]1)C(=O)O (stereo not drawn) ?
HP1b chromo inh: 34.0%; 12-LOX inh: -52.6%; JMJD2A Tudor: -4.9%; G9a block: inconclusive; PLK1 PBD inh: 1.4%; BAZ2B block: -1.8%

Results for CCOc1ccc(CN2CCc3nc(N4CCN(c5ncccn5)CC4)ncc3C2)cc1OC ?
HP1b chromo inh: 2.6%; 12-LOX inh: inconclusive; JMJD2A Tudor: inconclusive; G9a block: 5.8%[12.7 µM]; BAZ2B block: -34.2%

What do the screens show for `Fc1ccc(N/N=C/c2ccc(Cl)c(Cl)c2)c(F)c1`?
12-LOX inh: 35.5µM*

Results for Cc1cc(NC(=O)CN2CCN(c3ncccn3)CC2)no1 ?
HP1b chromo inh: inconclusive; 12-LOX inh: inconclusive; JMJD2A Tudor: 20µM*; G9a block: 8.91µM*; PLK1 PBD inh: -3.2%; BAZ2B block: 56.2µM*

Results for O=C(NCC(c1cccs1)N1CCOCC1)c1cc([N+](=O)[O-])ccc1Cl (stereo not drawn) ?
HP1b chromo inh: 28.1%; 12-LOX inh: -6.0%; JMJD2A Tudor: -4.8%; G9a block: 44.7µM*; PLK1 PBD inh: -0.3%; BAZ2B block: 9.3%

Results for CC(=O)NC(CC(=O)NC12CC3CC(CC(C3)C1)C2)c1ccccc1 (stereo not drawn) ?
HP1b chromo inh: 28.6%; 12-LOX inh: 7.3%; JMJD2A Tudor: -8.1%; G9a block: 0.9%[59 µM]; PLK1 PBD inh: -2.2%; BAZ2B block: 0.1%

What do the screens show for `OCCNCc1cccc(-c2ccccc2)c1O`?
HP1b chromo inh: 18.7%; 12-LOX inh: inconclusive; JMJD2A Tudor: -9.7%; PLK1 PBD inh: -0.7%

What do the screens show for `CN(C)c1ccc(/C=N/NC(=O)CCCO)cc1`?
HP1b chromo inh: 31.0%; 12-LOX inh: 22.8%; JMJD2A Tudor: -8.2%; G9a block: inconclusive; PLK1 PBD inh: 2.8%; BAZ2B block: inconclusive
